The structures appear in SMILES notation. Records with an inconclusive call do not appear. The source made the active and inactive calls. Calls come from the whole dose curve; as a rule, active = well fitted inhibition curve with a large enough effect; inconclusive = small, poorly fitted or top-dose-only effect; inactive = flat fitted curve, though single readings scatter.

This test concerns the target Dual specificity tyrosine-phosphorylation-regulated kinase 1A (Homo sapiens) (UniProt Q13627). In words: Confirmation Assay for Inhibitors of Dyrk1a (Kinase-Glo Assay): KU probe. The conditions noted are these: Kinase-Glo ATP luminescence. The text has this: NIH Molecular Libraries Probe Production Centers Network [MLPCN] NIH Chemical Genomics Center [NCGC] MLSCN Grant: 1R03MH084827-01 PI Name: Tom Misteli NCGC Assay Overview: The CMGC group of protein kinases which includes CDK-like kinases (Clk) and Dyks are essential kinases found in all eukaryotes. Clks have been implicated to play a role in the regulation of alternative splicing; while Dyrks, in particular over expression of Dyrk1A, has been linked to diseases as Down syndrome (DS; OMIM 190685) and Alzheimer disease (AD; OMIM 104300). Among the members of the CMGC group, the Clks and the Dyrks are very closely related therefore to determine validity and selectivity of an active compound observed in the CLK4 qHTS screen (AID:1770), a bioluminescent counter-screen against Dyrk1A was developed. […]
NCGC Assay Protocol Summary: Two uL/well of substrate solution (8uM Dyrktide, 2uM ATP, 25mM Tris-HCl pH 7.5, 10mM MgCl2 , 0.5mM EGTA, 5mM cystein, 0.01% Triton X-100 final concentration) was dispensed into 1536-well assay plates (Greiner, solid white, medium-binding plates) with Aurora Discovery BioRAPTR Flying Reagent Dispenser (FRD, Beckton-Dickenson). […] The plates were spun for 30 seconds (1000 rpm) and incubated at ambient temperature for 2 minutes followed by a luminescence read using Perkin Elmer ViewLux plate reader at 3 seconds exposure time and 2x binning.

Consider `Cc1cc(CNc2ccnc(-c3ccc4c(c3)OCO4)n2)cnc1F`, for which the Potency is 18.4 µM (active).

(Values after PubChem BioAssay AID624093 (National Center for Advancing Translational Sciences (NCATS), 2012).)
